Screening data: PubChem BioAssay, several laboratories
Rows were chosen to be rich in hits. Some 4.1% of all compounds tested hit in one or more screens of this group.
BoNT F protease: inhibitors of Botulinum neurotoxin F light chain protease. hit rate 0.22% among 360,000. inhibition, % at 10 µM. Multiplex microsphere protease cleavage assay, flow cytometry; in the data active = inhibition above about 35%, passing the limit was not always enough; inconclusive = no clear call, values can overlap the other calls; also: plate controls were buffer without enzyme for full effect and enzyme alone for no effect
Anthrax LF inh2: inhibitors of Bacillus anthracis lethal factor protease; P15917; multiplex microsphere protease cleavage assay, LF; inhibition, % at 10 µM; hit rate 0.12% among 360,000; also: plate controls were buffer without enzyme for full effect and enzyme alone for no effect
DUSP3 inh: inhibitors of human VHR1 phosphatase (DUSP3) | P51452 | recombinant VHR phosphatase, pNPP absorbance | inhibition, % at 13.3 µM | hit rate 0.52% among 290,000 | AID 1654; in the data active = inhibition above about 50%
Target sequence (P51452 whole entry, looked up): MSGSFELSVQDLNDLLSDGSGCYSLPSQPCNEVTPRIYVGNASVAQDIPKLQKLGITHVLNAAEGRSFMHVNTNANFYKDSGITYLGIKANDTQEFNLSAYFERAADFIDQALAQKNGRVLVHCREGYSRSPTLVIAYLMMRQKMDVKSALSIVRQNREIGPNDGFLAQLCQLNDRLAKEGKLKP
MazF activator: increases E. coli MazEF RNase cleavage of RNA | FAM/BHQ RNA-DNA oligo cleavage fluorescence, 5 h | activation, % at 20 µM | hit rate 0.32% among 350,000; in the data active = activation above about 50%
Target sequence (P0AE70 whole entry, looked up): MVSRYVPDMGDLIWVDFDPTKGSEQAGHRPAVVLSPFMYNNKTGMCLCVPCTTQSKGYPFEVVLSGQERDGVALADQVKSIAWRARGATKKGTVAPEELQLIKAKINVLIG
BoNT A protease: BoNT A light chain protease inhibition; multiplex microsphere protease substrate cleavage, flow cytometry; inhibition, % at 10 µM; hit rate 0.17% among 360,000; AID 588499; also: plate controls were buffer without enzyme for full effect and enzyme alone for no effect
Autofluor counter: compound fluorescence in toxin protease inhibitor counterscreen. compound autofluorescence counterscreen, microsphere flow cytometry; stronger effect = higher value. fluorescence intensity (concentration not given with the values). hit rate 3.1% among 360,000. AID 624483; in the data active = fluorescence intensity above about 16000; inconclusive = no clear call, values can overlap the other calls
Numbers without * were called inactive; ? = inconclusive; . = not tested or not shown. Rule as the data show it, unless noted: active = inhibition above about 30%; inconclusive = no clear call, values can overlap the other calls; inactive = below that.

SMILES | BoNT F protease | Anthrax LF inh2 | DUSP3 inh | MazF activator | BoNT A protease | Autofluor counter
COc1ccc2oc(=O)c(-c3nc(C)cs3)cc2c1 | 12 | 7 | 21 | 1 | ? | 20394*
O=C(C1CC1)n1cc(C(=S)N2CCOCC2)c2ccccc21 | -14 | 4 | 5 | 4 | 0 | 3291
CCn1c(SCC(=O)Nc2ccc(C(C)=O)cc2)nc2nc3c(cc2c1=O)CCCC3 | 1 | -5 | 5 | 1 | ? | 23239*
C(=N\N1CCN(Cc2cccc3ccccc23)CC1)/c1cccnc1 | 5 | -11 | 3 | -3 | 7 | 20176*
COc1ccc(-c2cc(C(F)(F)F)n3ncc(C(=O)N(C)Cc4ccccc4)c3n2)cc1 | 6 | -2 | 31 | 3 | 0 | 4411
CCN(CC)c1ccc(NC(=O)Cn2c(C(C)NC(=O)c3ccccc3)nc3ccccc32)cc1 (configuration not stated) | -1 | 0 | 55* | -2 | 0 | 2542
CN(Cc1ccccc1)C(=O)c1ccc(NC(=O)Cc2ccc(NC(=O)C3CCCN(S(=O)(=O)c4cccc([N+](=O)[O-])c4)C3)cc2)cc1 (configuration not stated) | -3 | -6 | . | -9 | 0 | 4001
Cc1cc(NC(=O)C(C)SCC(=O)OCC(=O)Nc2c(C)cccc2C(C)C)no1 (configuration not stated) | 5 | -1 | . | 1 | 6 | 4289
COC(=O)c1ccc(NC(=O)CSCc2ccccc2C)cc1 | 3 | -3 | 8 | -5 | 2 | 22086*
CCOC(=O)c1cc2c(C)n(-c3ccc(N(C)C)cc3)c(C)c2cc(C(=O)OCC)c1=O | 6 | 1 | 36 | 7 | ? | 18745*
CNC(=O)C[C@H]1C(=O)N(c2ccc(OC)cc2)C[C@@H]1CSC | -3 | -1 | . | 8 | -1 | 3719
CC(C)Nc1nc(NC(C)C)nc(N(C)C(N)=O)n1 | 2 | -1 | 14 | 7 | 2 | 19916*
COc1ccccc1N1CCN(Cc2ccc(Br)cc2)CC1 | 6 | -8 | 18 | -2 | -3 | 3715
CCOC(=O)N1CCC(NC(=O)C2CCN(S(=O)(=O)c3cccs3)CC2)CC1 | 1 | -2 | 4 | 4 | 1 | 20126*
O=C(NCc1ccco1)C1Cc2c(-c3cccc(F)c3)ccnc2O1 (configuration not stated) | -3 | -8 | . | . | -1 | 4163
COC(=O)c1[nH]c2cc(OC)ccc2c1NC(=O)CCN1CCN(c2ccccc2)CC1 | 1 | -2 | 27 | 7 | 0 | 23523*
CCOC(=O)C1CCN(C(=O)c2cccc(N3C(=O)NC4CC3(C)Oc3ccc(C)cc34)c2)CC1 (configuration not stated) | 3 | 0 | 6 | 10 | -2 | 6481
Cc1ccc(C(=O)/C=C/c2cn(CN3CCN(C)CC3)c3ccccc23)cc1 | -2 | 1 | 15 | 6 | 1 | 22519*
O=c1c(-c2nc3ccccc3s2)cccn1Cc1ccccc1 | 1 | 6 | 23 | 8 | ? | 22734*
CC(C)(C)OC(=O)N1Cc2ccccc2C[C@H]1C(=O)NC1CCCC1 | -5 | 4 | 27 | 5 | -3 | 3354
CN(C)CCOC(=O)C12CC3CC(CC(C3)C1)C2 | 0 | 1 | 35 | 3 | 1 | 2632
COc1ccc(C(=O)N2CCN(S(=O)(=O)c3ccc(Cl)cc3)CC2)cc1OC | 8 | 4 | 23 | -2 | 4 | 21574*
CCc1nc2c(OCC3COc4ccccc4O3)cccn2c1N(C)C(=O)c1ccc(OC)cc1 (configuration not stated) | 0 | 2 | . | . | 0 | 3888
CCOC(=O)c1oc2ccccc2c1CSc1nnnn1-c1ccc(OC)cc1 | 3 | 0 | -5 | 9 | ? | 21747*
CCCC1=C(C(=O)OCC)C2(C(=O)Nc3ccc(C)cc32)C(C#N)=C(N)O1 (configuration not stated) | 1 | 2 | 0 | 7 | ? | 20310*
SMILES | BoNT F protease | Anthrax LF inh2 | DUSP3 inh | MazF activator | BoNT A protease | Autofluor counter
O=C(NCc1ccccc1Cl)c1ccc2sc([C@@H]3O[C@H](CO)[C@H](O)[C@H](O)[C@H]3O)nc2c1 | -1 | -4 | . | . | -1 | 4349
CC1=C(C(=O)N(C)C)CC(CC(=O)NC2CCCC2)C(=O)N1Cc1ccc(F)cc1 (configuration not stated) | -1 | -3 | . | 7 | 0 | 3538
CSc1nnc(-c2sccc2OCc2ccccc2)n1C | -4 | 0 | 21 | 1 | -1 | 16539*
COc1cccc(Nc2nc3ccccc3nc2NS(=O)(=O)c2cccs2)c1 | -2 | -6 | 34 | -9 | ? | 22498*
CC(=O)c1ccc(OCCCC(=O)Nc2cc(S(=O)(=O)N3CCCCC3)ccc2C)cc1 | . | . | . | -3 | . | .
CCCCCn1c(SCC(=O)OCC)nc2cc(C(=O)N3CCC(C(N)=O)CC3)ccc2c1=O | 2 | -1 | 25 | 1 | 1 | 21996*
Cc1ccc(-n2c(SCC(=O)OC(C)C)nnc2-c2ccncc2)cc1 | 7 | 1 | 44 | -3 | 0 | 2408
CCOc1ccc(C(=O)N2CCN(c3cccc(C)c3C)CC2)cc1 | -6 | -1 | 11 | -1 | -2 | 17197*
O=C(O)C(Cc1ccc(OS(=O)(=O)Cc2ccccc2)cc1)NS(=O)(=O)Cc1ccccc1 (configuration not stated) | -4 | 6 | . | 2 | 0 | 2950
Cc1ccc2c(c1)N(CC(=O)N1CCc3ccccc3C1)C(=O)CO2 | 0 | -2 | 10 | 0 | 1 | 21837*
CCc1nnc(NC(=O)C2CCCCC2)s1 | 3 | -7 | 25 | 1 | 2 | 22291*
O=C(c1cc2c(c(-c3cccc(-c4ccncc4)c3)n1)[C@@H](CCO)N(C(=O)c1ccc3c(c1)OCO3)C2)N1CCOCC1 | 1 | -1 | . | . | 0 | 5921
COc1ccc(-c2ccc(SCC(=O)Nc3cc(C)on3)nn2)cc1OC | -8 | 1 | 10 | 11 | -4 | 25486*
O=C(Nc1cccc(C(F)(F)F)c1)c1ccc2nc(N3C(=O)CCC3=O)sc2c1 | 2 | -2 | -2 | 3 | 1 | 22304*
Cc1cc(C)nc(NC(=O)c2cccc(Cl)c2)n1 | 0 | 2 | -12 | 9 | 2 | 22692*
CC(C)c1ccccc1NC(=O)c1cnccn1 | -5 | -2 | -8 | -7 | ? | 25411*
CC(C)c1ccc(N=C2N=C(N)c3ccccc32)cc1 | 5 | -2 | 1 | 11 | 2 | 3562
COc1ccc(Cn2cnc3c(N)c(C)c(C)cc32)cc1 | -11 | -9 | 13 | 3 | -3 | 4602
COc1ccc(CN2CC(C(=O)NCCc3ccccc3)CC2=O)cc1 (configuration not stated) | 10 | -4 | 3 | 0 | 7 | 17837*
Cc1ccc(NC(=O)CC2S/C(=N/N=C/C=C/c3ccccc3)NC2=O)cc1Cl (configuration not stated) | 11 | 2 | -4 | 55* | 1 | 2012
CN(C)c1nc(Oc2ccc(=O)n(-c3ccccc3)n2)nc(N2CCOCC2)n1 | 0 | 0 | -6 | -10 | ? | 21946*
Cc1cc(N2CCN(c3ccccc3)CC2)n2nnnc2n1 | 5 | 4 | 12 | 1 | 1 | 2712
COc1ccccc1N1CCN(Cc2cccc(OC)c2OC)CC1 | 6 | 5 | 20 | -1 | 0 | 5575
CCCCCn1c(CN2CCN(C(=O)OCC)CC2)nc2c1c(=O)n(C)c(=O)n2C | -1 | 4 | . | -1 | 1 | 7714
